In ChEMBL document CHEMBL4888484, “Replenishing the malaria drug discovery pipeline: Screening and hit evaluation of the MMV Hit Generation Library 1 (HGL1) against asexual blood stage Plasmodium falciparum ,using a nano luciferase reporter read-out” (2022):
Among all 4,800 compounds or so, about 410 (8.5%) showed an effect of 50% or more. Only a selection was taken, and strong results are over-represented in it overall.

system: Plasmodium falciparum; test: Confirmatory screen in NF54 pLDH assay, in single point, at 2uM, 72h; format: functional, Erythrocyte; settings: timepoint 72 hour

Row | SMILES | % Inhibition [%]
1 | CC(CCc1ccccc1)N1C(=O)NC(=O)C2(Cc3c(ccc4ccccc34)N(C)C2)C1=O (centres undefined) | 6
2 | CCC(CC)c1cc([C@H]2CN3CC[C@H]2C[C@@H]3CNC(=O)Cc2cccs2)nc(-c2ccncc2)n1 | 7
3 | O=C1NC(=O)C2(Cc3cccc(F)c3N3CCC(c4ccccc4)CC32)C(=O)N1c1ccccc1 (centres undefined) | -18
4 | COc1ccc(-c2csc(-n3cc(C4=CCN(CCO)CC4)cn3)n2)cc1 | 40
5 | CC(C)N1C(=O)NC(=O)C2(Cc3ccccc3N3CCN(Cc4ccccc4)CC32)C1=O (centres undefined) | 19
6 | CN1CC[C@]2(CCN(c3ccnc4ccsc34)C2)C1 | 97
7 | Cc1cc(C(=O)NC2CC(C)n3ccnc32)nn1C(C)C (centres undefined) | 70
8 | C=CCCC(CN1C[C@H]2CC=CC[C@H]2C1)Oc1ncc(F)cn1 (some centres undefined) | 64
9 | CCn1cnc2c(N3C4CCC3C(C(=O)OC(C)(C)C)C4)ncnc21 (centres undefined) | -8
10 | CCC(CC)c1cc([C@H]2CN3CC[C@H]2C[C@@H]3CO)nc(-c2ccncc2)n1 | 24
11 | CN1CCc2nc3ccc(F)cc3c(C(N)=O)c2C1 | -10
12 | COC(=O)CNc1cc(C)c([C@@](O)(C(=O)OC)C(F)(F)F)cc1OC | 6
13 | C[C@@H](Cc1ccc(O)cc1)NCc1cc[nH]n1 | 12
14 | Cc1ccc(C2CC(c3cccnc3)Nc3ncnn32)cc1 (centres undefined) | 7
15 | CN1CC2(CN(Cc3cnc4ccc(Cl)cn34)C2)OC1=O | 6
16 | c1cc(N2CC[C@@]3(CCCNC3)C2)c2sccc2n1 | 98
17 | CN1CCC2(CC1)CNc1ccccc12 | 0
18 | CC(C)(C)CC(C)(C)NCc1cccnc1 | -1
19 | C[C@@H]1N=C(c2ccccc2)c2cc(Cl)ccc2N(CC(=O)Nc2cccc(C(F)(F)F)c2)C1=O | 11
20 | O=C(NCc1ccc(Br)cn1)[C@H]1NCC12CCCC2 | 4
21 | O=C(N1CCN(C(c2ccccc2)c2ccccc2)CC1)C(O)(c1ccccc1)c1ccccc1 | -14
22 | COc1cnc(C(F)(F)F)nc1N1CCNCC1 | 9

Row | SMILES | % Inhibition [%]
23 | COc1ccc(N2C[C@H]2c2ccncc2)cc1 | 12
24 | CN1CC2CN(Cc3ccccc3)CC(C1)C2=O | -5
25 | Cc1cc(=O)c(OCC(=O)N2CCN([C@@H](c3ccccc3)c3ccc(Cl)cc3)CC2)c[nH]1 | 74
26 | CCCS(=O)(=O)NC[C@H]1C[C@@H]2CCN1C[C@@H]2c1cc(C(CC)CC)nc(-c2ccncc2)n1 | 25
27 | COC(=O)c1cc(OC)cc2[nH]c(=O)oc12 | -17
28 | COc1ccc(CCN2C(=O)NC(=O)[C@@]3(Cc4c(ccc5ccccc45)N(C)C3)C2=O)cc1OC | 6
29 | O=C1CCN(C(=O)c2ccc(F)c(Cl)c2)CC1 | 13
30 | O=C1CCN(C(=O)c2ccc(Cl)c(Cl)c2)CC1 | 12
31 | O=C(c1ccccc1)c1cc(Cl)ccc1NC(=O)[C@H]1CC(=O)N(c2ccc(F)cc2)C1 | 96
32 | CN(C)C(=O)Oc1cccc2ccc(CN3CCC(N4CCN(c5ccc(C(F)(F)F)cn5)CC4)CC3)nc12 | 5
33 | c1ccc2c(CCNC3(c4nnnn4C4CCCCC4)CCCCC3)c[nH]c2c1 | 16
34 | COC(=O)COc1ccc(C#N)c(Cl)c1 | 1
35 | Cn1cc(Br)cc1C(=O)C(Cl)(Cl)Cl | -6
36 | CN(C)[C@@H](Cn1c(=O)[nH]c2ccccc2c1=O)c1ccco1 | -13
37 | CCOc1ccccc1NC(=O)c1cn(Cc2ccc(N)cc2)cn1 | 6
38 | C=CC1CN2CCC1CC2C12Nc3ccccc3C1(O)CCO2 (centres undefined) | -15
39 | C=CCN(C)C[C@H]1CN2CC[C@H]1C[C@@H]2CNC(=O)Nc1ccc(OC(F)(F)F)cc1 | 17
40 | CCN1C[C@]2(COC)CC[C@H](OC)[C@@]34C5C[C@@H]6[C@@H](OC)C[C@@](O)(C5[C@H]6OC(=O)c5ccccc5)[C@@H](CC23)C14 (some centres undefined) | 13
41 | O=C(Cc1noc2ccccc12)N1CC2CCCC(C1)N2 | 11
42 | O=C(NC[C@H]1C[C@@H]2CC[N@]1C[C@@H]2CN1CCC(Cc2ccccc2)CC1)Nc1ccccc1 | 27
43 | CN(C)c1ccccc1NS(=O)(=O)c1c(Br)cc2[nH]c(=O)oc2c1Cl | 2
44 | Cc1ccc(CN2CC(=O)N(C)CC23CCCCC3)nc1 | -19

Row | SMILES | % Inhibition [%]
45 | CC1CNCC(C)N1Cc1csc(C2CC2)n1 (centres undefined) | -9
46 | Cc1ccc(Cl)c(NC(=O)N2CCC[C@H](c3n[nH]c(=O)o3)C2)c1 | 2
47 | COCCn1ccc(C(=O)N[C@H]2CCc3nc(C(C)C)nn3C2)n1 | 1
48 | CCN(CC)C(=O)Oc1cc2nnnn2nc1-c1ccccc1 | 6
49 | CN1CCC(N(C)C2CCCCC2N(C)C(=O)Cc2ccc(O)cc2)CC1 (centres undefined) | 4
50 | Cc1c(C(=O)N2CCC3(CC2)OCCO3)oc2ccc3c(c12)[C@@H](O)CC1(CCCCC1)O3 | 10
51 | CC(=O)N(C1CCN(Cc2ccccc2)CC1)C1(C(=O)Nc2ccc3[nH]ccc3c2)CCN(C)CC1 | 101
52 | CCC(CC)c1cc([C@H]2CN3CC[C@H]2C[C@@H]3CNS(=O)(=O)Cc2ccccc2)nc(-c2ccncc2)n1 | 60
53 | COc1cc(OCC(=O)N2CCN([C@@H](C)Cc3ccccc3)CC2)cc(OC)c1OC | 3
54 | CCc1nsc(N2CCC3CCC(C2)N3C)n1 (centres undefined) | -12
55 | Clc1ccc(C2CC(c3cccnc3)Nc3ncnn32)cc1 (centres undefined) | -11
56 | CCCC(=O)N(C(=O)CCC)c1ccc2[nH]c(=O)oc2c1 | -1
57 | O=C(Cc1cnc2ccccn12)N1C[C@H]2CC[C@@H](C1)N(Cc1ccccn1)C2 | 20
58 | O=S(=O)(NC12CCCC1CNC2)c1onc(C2CC2)c1Cl (centres undefined) | 97
59 | CC(C)(C)NC(=O)C1CC2CCCCC2CN1 (centres undefined) | 2
60 | O=C1NC(=O)C2(Cc3cc(C(F)(F)F)ccc3N3CCCCC32)C(=O)N1c1ccccc1 (centres undefined) | -21
61 | CNCCc1cc(OC)c(OC)c2c1ccc1cc(OC)c(OC)cc12 | 7
62 | Cc1ccccc1[C@H](C)NC1=NCCO1 | 6
63 | O=c1[nH]c2cc(NS(=O)(=O)c3ccc(C4CCCCC4)cc3)ccc2o1 | -14
64 | O[C@@]1(Cc2ccccc2)CN2CCC1CC2 | 3
